An excerpt weighted towards active compounds, which were near 4.3% of everything screened.
MCF10A rereplic: A quantitative high throughput screen for small molecules that induce DNA re-replication in MCF 10a normal breast cells; MCF 10A DNA re-replication, Hoechst nuclear intensity, 48 h; Potency, µM (titrated, usually from 46.1 µM), without a hit: top-dose activity, positive = re-replication, actives largely listed as activators; hit rate 2.9% among 350,000; AID 624296, 2012; note: potency is the fitted concentration of half-maximal effect; % of control where 0% means no effect; nearly all actives have a fitted effect of over 50% in size
Giardia kill: Small Molecules that selectively kill Giardia lamblia: qHTS | Giardia lamblia trophozoite viability | activity change, % at 7.66 µM, hits read low | hit rate 0.15% among 340,000; in the data active = activity change below about -80%; inconclusive = between about -30% and that limit;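 note: parasites exposed to compound for two days anaerobically before the ATP read; % is set by controls: 0 for no effect and ±100 for the full control effect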
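Compounds were tested on trophozoites seeded at 100 cells/well and held 48 hrs at 37 deg C anaerobically. An ATP-based luminescent kit measured the remaining live cells.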
uPA surface inh: qHTS for Inhibitors of Cell Surface uPA Generation; Potency, µM (top dose mostly 38.3 µM), for the others: top-dose activity change, negative = inhibition, hits mostly inhibitors; AID 540303, 2011; cell surface uPA generation assay, qHTS; hit rate 0.31% among 330,000; active = well fitted inhibition curve with a large enough effect; inconclusive = small, poorly fitted or top-dose-only effect; inactive = no such curve, though single readings can be large or run the other way; tested in mouse RAW 264.7 cells; note: potency is the fitted concentration of half-maximal effect; % is set by controls: 0 for no effect and ±100 for the full control effect; nearly all actives have a fitted effect of over 55% in size
SW480 rerep: A quantitative high throughput screen for small molecules that induce DNA re-replication in SW480 colon adenocarcinoma cells; SW480 DNA re-replication, Hoechst DNA content imaging, 48 h; Potency, µM (highest dose often 46.1 µM), without a hit: at the top dose re-replication activation, hits mostly activators; hit rate 1.8% among 340,000; note: potency is the fitted concentration of half-maximal effect; % of control where 0% means no effect; nearly all actives have a fitted effect of over 55% in size
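Readout is total intensity of Hoechst-stained nuclei, excited at 405 nm and collected at 500-530 nm. Compound treatment lasted 48 hr at 37 C in 5% CO2 before staining.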
The depositor's hits bear a star; ? = inconclusive; nt = no result given. Unless noted, calls come from the whole dose curve; as a rule, active = well fitted activation curve with a large enough effect; inconclusive = small, poorly fitted or top-dose-only effect; inactive = no such curve, though single readings can be large or run the other way.

SMILES	MCF10A rereplic	Giardia kill	uPA surface inh	SW480 rerep
Cc1cc2cc3c(cc2nc1SCC(=O)Nc1nc(C)c(C)s1)OCO3	4.1µM*	17	-3%	4%
CC/C(=C(/CC)c1ccc(O)cc1)c1ccc(O)cc1	24µM*	8	-7%	?
Cc1ccc(S(=O)(=O)NCC(=O)OCC(=O)N2CC(C)OC(C)C2)cc1 (stereo unspecified)	5%	-12	11%	-39%
O=C1OCCN1/N=C/c1ccc([N+](=O)[O-])o1	?	-92*	-26%	-8%
Cc1ccc2cc(CN(c3ccccc3C)S(=O)(=O)c3ccccc3)c(=O)[nH]c2c1	?	-8	-26%	21µM*
c1ccc2c(-c3c[nH]c4ccccc34)c3ccccc3nc2c1	8.2µM*	-12	-7%	?
C/C(=N\NC(=O)c1ccccc1O)C1CC1	2%	4	5%	16µM*
O=Cc1ccc([B-](F)(F)F)s1	?	-22	-5%	?
O=C(Nc1cc(Cl)cc2c1-c1ccc(Cl)cc1C2O)C(Cl)Cl (stereo unspecified)	?	26	-12%	?
C=CCNc1nnc(SC2CC(=O)N(c3ccc(OC)cc3)C2=O)s1 (stereo unspecified)	5.8µM*	-10	-20%	7%
CCc1sc(-c2cc3ccccc3oc2=O)nc1-c1ccc(C)cc1	nt	17	nt	nt
O=C(c1ccc([N+](=O)[O-])o1)N1CCc2ccccc2C1	2%	-86*	7.1µM*	?
Cc1ccc(OCc2cc(C(=O)N3CCN(C4CCCC4)CC3)no2)cc1C	?	22	1%	1%
O=C(c1ccccc1)c1nn(-c2ccccc2)c2nnc(Cc3ccccc3)c(=O)n12	23µM*	-1	-16%	18µM*
CCOc1ccccc1Nc1nnc(SCc2nnc(-c3cc(OC)c(OC)c(OC)c3)o2)s1	?	3	2%	0%
CCOc1ccccc1NC(=O)c1ccccc1-c1nc(-c2ccccc2)no1	26%	4	-10%	23µM*
O=c1onc(-c2ccccc2Cl)n1-c1ccccc1Cl	3%	0	9%	-1%
CCCC(=O)Oc1ccc(C2NC(=O)c3ccccc3O2)cc1 (stereo unspecified)	-2%	2	-1%	?
Cc1ccc(CN2CCN(Cc3cc4ccccc4o3)CC2CCO)cc1 (stereo unspecified)	-1%	-13	31%	3%
Cc1cccc(N(CC(O)CON=C2c3ccccc3-c3ccccc32)S(C)(=O)=O)c1 (stereo unspecified)	16µM*	0	-1%	?
O=C1CN(C(=O)/C=C/c2ccc(Br)cc2)CCN1	-7%	11	2%	-3%
CCOC(=O)C1=C(C)NC2=C(C(=O)CCC2)C1c1cn(Cc2ccc(Cl)cc2Cl)nc1-c1ccccc1 (stereo unspecified)	?	18	-9%	2.8µM*
CC1=CC(=O)NS(=O)(=O)O1	1%	nt	nt	-2%
COc1ccc(CCc2c[nH]c(=O)c3cncnc23)cc1OC	nt	-2	nt	nt
CC(=O)/C(N=Nc1cccc(C(F)(F)F)c1)=C(\C)O	-14%	-5	-2%	1%
CCc1noc(C)c1C(=O)N1CCCSC1=Nc1ccccc1Cl	14%	-8	2%	-27%
O=C1c2cccc3cccc(c23)C(=O)N1Cc1cccnc1	0%	-19	-4%	-15%
NS(=O)(=O)c1ccc(NC2=CC(=O)C(=O)c3ccccc32)cc1	?	-21	4%	3.3µM*
O=C(O)c1ccc(Cl)cc1Nc1nc2cc(Cl)ccc2o1	21µM*	-4	0%	5%
COc1ccccc1N1CCN(C(=O)CCc2nnc3ccc(N4CCC(C)CC4)nn23)CC1	7%	13	-13%	-29%
